Most compounds without a hit are left out; they make up all but 4.7% or so of the library.
KLK7 zymogen act: activates the human kallikrein-7 zymogen. purified proKLK7, EDANS-DABCYL substrate fluorescence; 100% is mature enzyme control, 0% vehicle. activation, % at 7 µM. 370,000 tested, 0.9% active. AID 652039;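 active = activation above the mean of all tested compounds plus 3 SD, computed per campaign excluding outliers beyond control limits, cut at about 13% in these data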
Target sequence (P49862 whole entry, looked up): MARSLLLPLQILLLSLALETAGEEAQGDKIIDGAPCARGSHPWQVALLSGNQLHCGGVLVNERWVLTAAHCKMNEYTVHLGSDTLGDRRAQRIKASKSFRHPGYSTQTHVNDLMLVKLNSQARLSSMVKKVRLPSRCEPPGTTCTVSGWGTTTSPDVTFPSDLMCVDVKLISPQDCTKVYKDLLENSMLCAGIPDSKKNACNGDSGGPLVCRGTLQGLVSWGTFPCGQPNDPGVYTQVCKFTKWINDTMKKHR
rCAG RNA binder: r(CAG) repeat RNA binding; TO-PRO-1 dye displacement fluorescence; inhibition, % at 3 µM; 370,000 tested, 1.3% active;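 active = inhibition above the plate cutoff, the mean of all test compounds on that plate plus 3 SD, cut at about 35% in these data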;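 note: 0% = DMSO alone and 100% = 100 µM mitoxantrone as full dye displacement; higher means more dye released from RNA so lower well fluorescence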
MPTP block: permeability transition pore inhibition | 360,000 tested, 1.4% active | AID 602449 | inhibition, % at 10 µM | isolated mouse mitochondria, Ca2+ swelling absorbance, 30 min;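 active = inhibition of 50% or more, scaled per plate between neutral and stimulator controls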;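 note: 0% = DMSO wells given calcium and 100% = 1 mM EGTA wells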
Pemphigus Ab inh: human desmoglein-3 autoantibody binding inhibition; AID 588358; 310,000 tested, 0.48% active; binding (percent of control), % at 10 µM; DSG3-coupled beads, scFv-anti-DSG3-GFP binding, flow cytometry; hits give low values; P32926;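 active = binding more than 3 SD below its plate's average and above zero; inconclusive = below that plate limit but binding exactly zero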;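 note: hits lower antibody fragment binding to DSG3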
ADAM10 inh: ADAM10 inhibition, QFRET primary screen | O14672 | recombinant ADAM10, EDANS/DABCYL FRET peptide cleavage, 3 h | inhibition, % at 7 µM | 370,000 tested, 0.62% active;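 active = inhibition above a per-campaign cutoff equal to the mean of compounds falling between control-based bounds plus 3 SD, cut at about 20% in these data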;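 note: 0% = DMSO wells while the 100% control is not disclosed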
ADAM17 inh: ADAM17 inhibition, QFRET primary screen. P78536. recombinant ADAM17, EDANS/DABCYL FRET peptide cleavage. inhibition, % at 6.95 µM. 370,000 tested, 0.83% active. AID 720648;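 active = inhibition above the mean of compounds lying between control limits plus 3 SD, set per campaign, cut at about 8.5% in these data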;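 note: 0% = DMSO-only wells as the low control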
An asterisk follows results filed as active; i = inactive; ? = inconclusive; / = no result shown.

SMILES	KLK7 zymogen act	rCAG RNA binder	MPTP block	Pemphigus Ab inh	ADAM10 inh	ADAM17 inh
COc1ccc(CC(=O)Nc2cccc(C(=O)NN3C(=O)c4ccccc4C3=O)c2C)cc1	0.9	6.1	-1.3	14.4*	2.3	0.1
Cn1c2c(c3ccccc31)CCN(CCCCN1CCN(c3ccccc3)CC1)C2=O	0.9	0.8	2.1	98.2	-69.6	-12.3
CCc1nc2c(OCc3cccc(Cl)c3)cccn2c1N(C)C(=O)CC(C)C	0.1	-1.4	-1.1	/	-3.2	1.1
O=C(O)c1cccc(-n2sc3ccccc3c2=O)c1	0.2	-3.0	-1.8	60.8*	1.6	-3.8
Cc1cccc(C)c1OCCNC(=O)c1ccc2ccccc2n1	0.2	-6.5	-2.2	-7.3*	8.6	1.7
CCC(=O)OC1(C)C(=O)C=C2C=C(c3ccc(C#N)cc3)OC=C2C1=O (stereo not drawn)	-0.7	42.4*	4.7	93.9	-12.6	-4.9
Cc1ccc(S(=O)(=O)NCCC(=O)NCCOc2ccccc2)cc1	0.6	-3.7	-0.9	94.1	-9.4	-3.9
COc1ccc(NC(=O)c2ccco2)cc1NC(=O)c1ccccc1F	0.2	1.2	-1.2	84.5*	5.3	-0.8
O=C(NCCc1ccncc1)Nc1ccc(Cl)c(Cl)c1	0.2	-3.5	24.0	102.0	3.3	0.0
COc1ccccc1NC(=O)c1ccc(NS(=O)(=O)c2c(C)noc2C)cc1	0.3	12.3	-0.1	104.7	-1.6	-3.2
O=C(CCNS(=O)(=O)c1ccc(F)c(F)c1)NCCN1CCOCC1	0.1	0.9	0.2	93.4	-11.4	-1.4
O=C(Nc1ccc(Cc2ccncc2)cc1)c1cccc([N+](=O)[O-])c1	-0.2	3.5	18.4	89.9	8.2	2.9
Cc1ccc(S(=O)(=O)/N=C2/NC(=O)/C(=C/c3ccncc3)S2)cc1	-0.2	4.2	/	/	-4.2	5.0
O=C1/C(=C\c2cc(Cl)c(O)c(Cl)c2)SC(=S)N1Cc1ccccc1	0.6	18.2	8.8	207.2	0.6	-2.3
CC(C)C[C@@H]1COc2cccc(N3CCC[C@H]3CO)c2S(=O)(=O)N1	-0.3	0.2	-0.3	/	-4.7	-5.0
Nc1cc(OC(=O)c2cccs2)nn1S(=O)(=O)c1ccccc1	-0.4	3.2	2.4	111.7	3.9	-2.5
O=S(=O)(Nc1nnc(-c2ccccc2)s1)c1ccc(Cl)cc1	0.6	73.6*	3.6	107.0	-0.7	2.5
Cc1onc(-c2ccccc2Cl)c1C(=O)Nc1nnc(-c2ccc(Br)cc2)s1	-0.9	45.9*	2.5	115.0	-103.5	-32.4
CN(C(=O)COC(=O)CN1C(=O)c2cccc([N+](=O)[O-])c2C1=O)c1ccccc1	0.2	2.3	0.3	77.2*	-1.4	-3.4
O=C(Nc1nccs1)c1ccccc1N=Cc1ccccc1	41.9*	1.0	-3.9	/	i	-478.5
COC(=O)c1scc(C)c1N/N=C(\C)c1ccc(F)cc1	-0.6	4.4	-3.0	-27.8*	-0.2	-0.2
COc1cc2ccccc2cc1C(=O)NC(=S)Nc1nnn(C)n1	0.0	0.5	-0.3	-8.3*	-10.4	-3.4
Cc1ccc(NC(=O)CSc2nnc(Cc3csc(C)n3)o2)cc1	-0.4	6.0	-0.2	/	-4.3	-4.0
COc1cc(NS(=O)(=O)c2ccc(NC(=O)/C(=C\c3ccccc3OC)NC(=O)c3ccccc3)cc2)nc(OC)n1	0.2	63.1*	-0.6	100.1	-6.5	-0.1
CC(=O)Nc1cccc(C(=O)OC(C)C(=O)NC(=O)NC2CCCCC2)c1 (stereo not drawn)	-0.3	-5.6	-2.0	?	-0.6	-3.4
SMILES	KLK7 zymogen act	rCAG RNA binder	MPTP block	Pemphigus Ab inh	ADAM10 inh	ADAM17 inh
CSCCC(NC(=O)c1ccccc1Br)C(=O)NCC1CCCCC1 (stereo not drawn)	-0.1	-8.2	-1.1	105.9*	-2.1	-4.0
COc1ccc(C(C)(C)C)cc1NC(=O)OC[C@@H]1CSCCS(=O)(=O)N1	0.0	0.1	/	/	-3.7	1.0
Cc1ccc(S(=O)(=O)N2c3ccccc3C[C@H]2CC=C(c2ccccc2)c2ccccc2)cc1	/	/	/	/	7.4	2.5
CN1CCN(c2ncnc3c2ncn3[C@H]2CN(Cc3ccc4c(c3)OCO4)C[C@@H](CO)O2)CC1	-0.4	-1.0	0.2	/	-57.7	-1.4
C[C@@H]1CN([C@@H](C)CO)C(=O)CCCn2cc(nn2)CO[C@H]1CN(C)C(=O)C1CCCCC1	0.2	2.2	/	/	-7.7	-1.7
O=C(NCc1ccco1)c1ccc(-c2ccc3nccn3c2)cc1	0.4	7.8	-0.1	/	-64.7	-17.0
O=C(Cc1ccc2c(c1)OCO2)N1CCC(n2nc(-c3ccccc3)oc2=O)CC1	/	/	/	/	3.0	-1.5
CC1OC(c2ccccc2)OC2COC(c3ccccc3)OC12 (stereo not drawn)	-0.5	1.2	-0.9	-6.5*	-6.6	-2.6
Cc1nc(SCc2nc3c([N+](=O)[O-])cccc3[nH]2)c2oc3ccccc3c2n1	/	/	1.7	31.8*	/	/
Cc1ccc2c(c1)nnn2C1CCN(S(=O)(=O)c2ccc(C(=O)O)cc2)CC1	-0.7	10.1	-0.8	115.2	8.4	-1.4
O=c1c2ccccc2sn1-c1nccs1	-0.9	4.5	2.1	28.4*	-13.1	-1.0
Cc1ccccc1NC(=O)c1ccc(C)c(S(=O)(=O)Nc2cccnc2)c1	0.0	2.2	0.1	103.2	-8.2	-2.8
O=C(CSc1nnnn1-c1cccc(F)c1)Nc1nc2ccccc2s1	0.1	-0.5	-0.4	11.4*	-2.8	-6.0
CCOC(=O)c1sc(Nc2nc3c(F)cccc3s2)cc1C	-2.8	22.6	43.9	78.1*	-212.3	-86.0
CCOC(=O)C1=C(CSc2nc(CC)c(C)cc2C#N)OC(N)=C(C#N)C1c1ccc(OC)cc1 (stereo not drawn)	5.3	1.0	4.8	/	-122.3	-28.2
COc1ccc(C2c3[nH]c4ccccc4c3C[C@H]3C(=O)N(c4ccccc4C(=O)N4CCC[C@@H]4C(=O)O)C(=O)N23)cc1 (stereo partly drawn)	1.2	31.6	0.1	100.5	-15.8	-8.7
COc1ccc(-c2ccnc3[nH]n(-c4ccccc4)c(=O)c23)cc1	0.1	1.6	1.8	86.7*	-7.9	-0.7
COc1ccc2[nH]c(C)c(CCNC(=S)Nc3cc(C)ccc3C)c2c1	-0.6	5.7	1.2	-16.5*	5.9	0.2
Cc1ccc(Cc2c(-c3cccc(Br)c3)nc3c4ccccc4ccn23)cc1	-7.2	10.1	/	/	-25.7	-3.5
COc1ccc(Sc2ccc(NC(=O)c3ccccc3Cl)cc2C#N)cc1	-3.8	13.2	4.4	100.3	9.3	0.9
COc1ccc(N(CC(C)C)S(=O)(=O)c2nnc(NC(=O)c3ccco3)s2)cc1	1.0	75.7*	9.6	/	-9.3	4.5
COc1ccc(Cc2nnc(N/N=C/c3ccc(N(C)C)cc3)[nH]c2=O)cc1OC	0.5	14.3	3.4	77.4*	-2.2	-4.7
O=C(COc1ccc(Cl)cc1)Nc1ccc(N2CCN(C(=O)c3ccco3)CC2)cc1	0.2	-3.1	4.0	71.7*	3.9	-0.7

Source: PubChem
